Laboratory results published in PubChem BioAssay.
Calls of active or inactive are those of the source. Unless noted, how the calls were made is not given here.

Tests used:
[1] = test system: XIP peptide (Xip251-270) binding; test: XIP fragment 251-270 binding compounds – biochemical, small-molecule microarray, fluorescence 635/667 nm, 0.1 µg/mL protein, primary screen (AID 1182); conditions: fluorescent protein binding, 635 nm, higher = more signal, called active from +8 up or from −8 down
[2] = test system: XIP peptide (Xip251-270); test: compounds binding XIP fragment 251-270 – biochemical, small-molecule microarray, fluorescence 635/667 nm, 0.5 µg/mL protein, primary screen (AID 1183); conditions: fluorescence 635 nm, higher = more signal
[3] = blood-stage malaria parasite viability loss – strain 3D7, DAPI fluorescence, 100 nL, primary screen (AID 1184);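 further: parasites grown inside human red blood cells in medium with human serum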; conditions: P. falciparum 3D7 growth, 3 d, higher = more signal
[4] = biological target: Homeobox protein Hox-A13 (Mus musculus) (UniProt Q62424); test: disruptors of Hoxa13 oligonucleotide interaction – biochemical, fluorescence polarization, labeled oligonucleotide, primary screen (AID 1185); conditions: Hoxa13:DNA binding, 15 min, higher = more signal, called active from +8 up or from −8 down
Chain of Homeobox protein Hox-A13 (Mus musculus) (Q62424 whole entry, looked up): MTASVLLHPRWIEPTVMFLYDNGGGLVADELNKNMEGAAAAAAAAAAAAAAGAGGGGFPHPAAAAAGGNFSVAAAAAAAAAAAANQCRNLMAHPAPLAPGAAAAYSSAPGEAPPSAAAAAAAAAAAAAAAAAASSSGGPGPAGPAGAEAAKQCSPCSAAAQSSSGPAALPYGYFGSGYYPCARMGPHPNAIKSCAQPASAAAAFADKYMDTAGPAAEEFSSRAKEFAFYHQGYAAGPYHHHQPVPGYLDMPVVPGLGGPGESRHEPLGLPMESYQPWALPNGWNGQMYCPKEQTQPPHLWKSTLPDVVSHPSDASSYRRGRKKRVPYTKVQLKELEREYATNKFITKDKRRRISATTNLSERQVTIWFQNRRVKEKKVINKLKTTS

[5] = blockers of DNA damage checkpoint Chk1 activation – imaging, HeLa, hydroxyurea, phospho-Chk1 antibody, percent positive cells, primary screen (AID 1186); conditions: hydroxyurea-induced phospho-Chk1 immunofluorescence imaging, higher = more signal
[6] = blockers of DNA damage checkpoint Chk1 activation – imaging, HeLa, hydroxyurea, phospho-Chk1 nuclear intensity, primary screen (AID 1187); conditions: hydroxyurea-induced phospho-Chk1 immunofluorescence imaging, higher = more signal

Row | SMILES | composite z-score [1] | composite z-score [2] | z-score [3] | z-score [4] | z-score [5] | z-score [6]
1 | CN1C(=O)C2C=CC(C(O)c3ccc([N+](=O)[O-])cc3)N(Nc3ccccc3)C2C1=O (stereo not given) | 0.924 (inactive) | 0.818 | -0.219 | -4.24 (inactive) | 0.533 (inactive) | 0.397 (inactive)
2 | O=C1O[C@H](c2ccccc2)[C@H](c2ccccc2)N2[C@H]1[C@@H](C(=O)Nc1nc3ccccc3s1)[C@]1(C(=O)Nc3ccccc31)[C@H]2c1ccccc1OCCO | 1.18 (inactive) | 0.758 | -1.08 | 2 (inactive) | 0.153 (inactive) | 0.65 (inactive)
3 | C=CCOC(=O)[C@H]1[C@@H]2C(=O)O[C@@H](c3ccccc3)[C@@H](c3ccccc3)N2[C@@H](c2ccc(OCCOC(=O)[C@@H]3C[C@@H]4C(=O)N[C@@H](Cc5ccccc5)C(=O)N4[C@@H]3c3ccc(O)cc3)cc2)[C@]12C(=O)Nc1ccc(I)cc12 | 1.12 (inactive) | 0.751 | -1.39 | 0.703 (inactive) | -0.272 (inactive) | -0.152 (inactive)
4 | Cc1ccc(S[C@]2(C(=O)NCCN3CCOCC3)CC(=O)N(C(C)C)[C@@H]2c2ccc(CO)cc2I)cc1 | 0.342 (inactive) | 0.93 | -0.191 | -3.43 (inactive) | -0.395 (inactive) | -0.0483 (inactive)
5 | [N-]=[N+]=NCc1ccccc1C[C@@]1(C(=O)NCCN2CCOCC2)N=C(c2ccc(OCCCO)cc2)O[C@@H]1c1ccccc1 | 0.682 (inactive) | 0.629 | -2.11 | -4.43 (inactive) | 0.174 (inactive) | 0.47 (inactive)
6 | C[C@]1(C(=O)NCC(F)(F)F)c2ccccc2C(=O)N(Cc2cc(C(F)(F)F)cc(C(F)(F)F)c2)[C@H]1c1ccc(CO)cc1 | 0.0939 (inactive) | 0.21 | 0.528 | -3.48 (inactive) | -0.496 (inactive) | -0.308 (inactive)
7 | COC(=O)[C@@]1(Cc2ccc(F)cc2)[C@H]2c3cc(C(=O)N(C)C)n(CCF)c3C[C@H]2CN1C(=O)c1ccccc1 | 0.588 (inactive) | 0.779 | -0.552 | -5.09 (inactive) | -0.847 (inactive) | -0.595 (inactive)
8 | CCOC(=O)C[C@H]1[C@H](OC(=O)c2ccc(-c3ccccc3)cc2)[C@@H](NC(=O)C2CCCCC2)c2cc(OCCCO)ccc2N1C(=O)Cc1ccc(OC)cc1 | -0.344 (inactive) | -0.355 | -0.0911 | -2.2 (inactive) | -0.0566 (inactive) | 0.295 (inactive)
9 | COc1ccc([Si](C)(C)[C@H]2[C@H](CC(=O)N(CCO)Cc3ccccc3)O[C@@]3(C(=O)N(c4ccccc4)c4ccccc43)[C@@H]2C)cc1 | -0.372 (inactive) | 0.342 | -2.62 | -5.46 (inactive) | -0.807 (inactive) | -0.763 (inactive)
10 | C=C(CC1([C@@H](NP(=O)(c2ccccc2)c2ccccc2)[C@H]2C[C@@H]2CCCC)CC1)c1cccc(OC)c1 | -0.68 (inactive) | -0.207 | -0.0814 | -1.55 (inactive) | 0.731 (inactive) | 0.788 (inactive)
11 | CCc1cccc(NC(=O)O[C@H]2[C@H](OC(=O)Nc3ccccc3-c3ccccc3)[C@H](OC(=O)Nc3ccccc3-c3ccccc3)[C@@H](OC)O[C@@H]2CO)c1 | 0.187 (inactive) | 0.591 | -2.53 | -1.39 (inactive) | -0.36 (inactive) | 0.0172 (inactive)
12 | COCCOC(=O)N1C(=O)[C@@]2(c3cc(C#CCNC(N)=O)ccc31)[C@H](c1ccccc1OCCO)N1[C@H](c3ccccc3)[C@H](c3ccccc3)OC(=O)[C@H]1[C@@H]2C(=O)N1CCCCCCC1 | 0.564 (inactive) | 0.824 | -2.13 | 0.831 (inactive) | -0.0593 (inactive) | -0.191 (inactive)
13 | CO[C@H]1O[C@H](CO)[C@@H](OC(=O)Nc2cccc(F)c2)[C@H](OC(=O)Nc2ccc3c(c2)OCO3)[C@@H]1OC(=O)Nc1ccc2c(c1)OCO2 | 0.968 (inactive) | 0.894 | -0.754 | -6.1 (inactive) | 0.223 (inactive) | 0.613 (inactive)
14 | C=CCN1C(=O)[C@]2(O[C@H](CCO)[C@@H]([Si](C)(C)c3ccc(OC)cc3)[C@@H]2C)c2cc(N3C(=O)c4ccccc4Oc4ccccc43)ccc21 | 0.297 (inactive) | 0.671 | -2.42 | -4.93 (inactive) | -1.05 (inactive) | -1.5 (inactive)
15 | C=CCNC(=O)[C@@H]1[C@H]2C(=O)O[C@H](c3ccccc3)[C@H](c3ccccc3)N2[C@H](c2ccc(OCCO)cc2)[C@@]12C(=O)Nc1ccc(C#CC3=CCCCC3)cc12 | 1.45 (inactive) | 0.799 | -1.39 | 1.89 (inactive) | 0.269 (inactive) | 0.273 (inactive)
16 | [N-]=[N+]=Nc1ccccc1C[C@@]1(C(=O)NCc2ccccc2)N=C(c2ccc(OCCCO)cc2)O[C@@H]1c1ccccc1 | -0.116 (inactive) | 0.746 | -2.51 | -2.4 (inactive) | -0.603 (inactive) | -0.942 (inactive)
17 | C=CC[C@]1(C(=O)NCC(O)CO)N=C(c2ccc(OCCCO)cc2)O[C@H]1c1ccccc1CN=[N+]=[N-] (stereo not given in full) | 0.513 (inactive) | -0.201 | -2.5 | -3.62 (inactive) | -0.116 (inactive) | -0.482 (inactive)
18 | CCCC[C@@H](O)C1=C(C)Cn2c(=O)n(-c3ccccc3)c(=O)n2[C@H]1CO | -0.387 (inactive) | 0.0389 | 0.0686 | -0.901 (inactive) | -0.522 (inactive) | -0.621 (inactive)
19 | Cc1ccc(S[C@]2(C(=O)NCc3ccccc3)CC(=O)N(Cc3ccccc3Cl)[C@@H]2c2ccc(CO)cc2)cc1 | 1.65 (inactive) | 0.825 | -1.2 | -2.65 (inactive) | 0.172 (inactive) | 0.622 (inactive)
20 | CC(C)(C)OC(=O)CC[C@]1(C(N)=O)N=C(c2ccc(OCCCO)cc2)O[C@H]1c1ccccc1N=[N+]=[N-] | 0.466 (inactive) | 0.351 | 0.129 | -6.52 (inactive) | -0.373 (inactive) | -0.285 (inactive)
21 | C=C[C@H](C)[C@@H](OC(=O)Nc1ccc(SC)cc1)c1ccc(OCCO)cc1 | -0.0975 (inactive) | -0.0208 | -0.526 | -4.53 (inactive) | -0.328 (inactive) | -0.809 (inactive)
22 | COc1ccc(NN2C(C(O)c3ccccc3)C=CC3C(=O)N(C4CCCCC4)C(=O)C32)cc1 (stereo not given) | 0.387 (inactive) | 0.745 | -1.08 | -4.8 (inactive) | 0.329 (inactive) | 0.711 (inactive)
23 | COc1cc(Cc2cc3c(c(-c4ccccc4)n2)[Si](C(C)C)(C(C)C)OC3)cc(OC)c1OC | -0.166 (inactive) | -1.01 | -0.822 | -0.497 (inactive) | -0.628 (inactive) | -0.317 (inactive)
24 | COC(=O)[C@@]1(Cc2ccc(F)cc2)[C@H]2c3cc(C(=O)N4CCCC4)n(C[C@H](O)CO)c3C[C@H]2CN1C(=O)c1ccccc1 | 1.17 (inactive) | 0.0592 | -0.534 | -5.57 (inactive) | 0.588 (inactive) | 0.439 (inactive)
25 | CN(C)C(=O)[C@]1(CCS(=O)(=O)c2ccccc2)N=C(c2ccc(OCCCO)cc2)O[C@@H]1c1ccccc1CN=[N+]=[N-] | 0.556 (inactive) | 0.816 | -2.13 | -4.39 (inactive) | -0.376 (inactive) | -0.0306 (inactive)
